Source: PubChem BioAssay (NCATS)
Several values for one entry are separate records, joined by “and”; a condition that tells them apart may be missing. Equal entries are not always repeated. Inconclusive results are not listed. Activity calls are given as the source filed them. The call rests on the fitted dose curve; in most records, active means well fitted inhibition curve with a large enough effect; inconclusive means small, poorly fitted or top-dose-only effect; inactive means flat fitted curve, though single readings scatter.

Experiments:
[1] = test system: CRL-7250; experiment: Cytotoxic Profiling of Annotated Libraries Using Quantitative High-Throughput Screening (AID 1296008); details: Five cell lines viability, CellTiter-Glo ATP luminescence, 48-72 h; max response: stronger effect = lower value; on max response: on the % scale 0 is the no-effect control and ±100 the full control effect
Method in brief: (§1)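 Cells exposed to compounds for 48 or 72 hr at 37 degrees Celsius. Viability read as ATP-coupled luminescence with CellTiter-Glo after 10 min at room temperature.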

[2] = test system: HEK293; experiment: as above; details: Five cell lines viability, CellTiter-Glo ATP luminescence, 48-72 h; max response: stronger effect = lower value
Method in brief: as §1

[3] = test system: HaCat; experiment: as above; details: Five cell lines viability, CellTiter-Glo ATP luminescence, 48-72 h; max response: stronger effect = lower value
Method in brief: as §1

[4] = test system: KB-3-1; experiment: as above; details: Five cell lines viability, CellTiter-Glo ATP luminescence, 48-72 h; max response: stronger effect = lower value
Method in brief: as §1

[5] = test system: PC49; experiment: qHTS profiling for inhibitors of Plasmodium falciparum proliferation (AID 504749); details: P. falciparum in erythrocytes, SYBR Green DNA, 72 h; series mostly up to 28.7 µM
Method in brief: (§2)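 Readout was DNA-dye fluorescence from lysed cultures, ex 485/em 535 nm. Parasitized red cells had grown 72 h with compound; data scaled between 0.29 uM artemisinin and DMSO wells and corrected using vehicle-only plates.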

[6] = test system: SC27B; experiment: as above; details: P. falciparum in erythrocytes, SYBR Green DNA, 72 h; series mostly up to 28.7 µM
Method in brief: as §2

[7] = test system: TAB109; experiment: as above; details: P. falciparum in erythrocytes, SYBR Green DNA, 72 h; series mostly up to 28.7 µM
Method in brief: as §2

[8] = test system: TAB113; experiment: as above; details: P. falciparum in erythrocytes, SYBR Green DNA, 72 h; series mostly up to 28.7 µM
Method in brief: as §2

[9] = test system: TAB165; experiment: as above; details: P. falciparum in erythrocytes, SYBR Green DNA, 72 h; series mostly up to 28.7 µM
Method in brief: as §2

[10] = test system: W2; experiment: as above; details: P. falciparum in erythrocytes, SYBR Green DNA, 72 h; series mostly up to 28.7 µM
Method in brief: as §2
Further: nearly all actives have a fitted effect of over 60% in size.
Potency means the concentration at half of the fitted maximal effect.

O=C(Nc1ccc2[nH]ncc2c1)C1CCC1
inactive: outcome [1] | max response [2] 0.86% | max response [3] -2.65% | max response [4] -1.12%

CCC1C(=O)OCC1Cc1cncn1C (stereo not drawn)
inactive: Potency [5] | Potency [6] | Potency [7] | Potency [8] | Potency [9] | Potency [10] | outcome [1] | max response [2] 0.743% | max response [3] 0.604% | max response [4] -11.4%

COc1cc2c3cc1Oc1cc(ccc1O)C[C@@H]1c4c(cc(OC)c(O)c4Oc4ccc(cc4)C[C@@H]3N(C)CC2)CC[N+]1(C)C
inactive: Potency [5] | Potency [6] | Potency [7] | Potency [8] | Potency [9] | Potency [10] | max response [1] 1.72% | outcome [2] | max response [3] 1.8% | max response [4] -2.77%

C=CCCCCCCCCC(=O)O
inactive: Potency [5] | Potency [6] | Potency [7] | Potency [8] | Potency [9] | Potency [10] | max response [1] 3.74% | outcome [2] | max response [3] 0.628% | max response [4] 1.18%

O=C(CCN1CCN(CCO)CC1)N1c2ccccc2Sc2ccc(C(F)(F)F)cc21
inactive: Potency [6] | Potency [8] | max response [1] -6.26% | max response [2] -1.82% | max response [3] -4.28% | max response [4] -4.21%
active: Potency [10] 7570 nM

CC1(C)[C@@H](O)CC[C@]2(C)[C@H]3C(=O)C=C4[C@@H]5C[C@@](C)(C(=O)O)CC[C@]5(C)CC[C@@]4(C)[C@]3(C)CC[C@@H]12
inactive: Potency [5] | Potency [6] | Potency [7] | Potency [8] | Potency [9] | Potency [10] | max response [1] 1.85% | outcome [2] | max response [3] -15.3%

CC1(C)[C@@H](O[C@H]2O[C@H](C(=O)O)[C@@H](O)[C@H](O)[C@H]2O[C@@H]2O[C@H](C(=O)O)[C@@H](O)[C@H](O)[C@H]2O)CC[C@]2(C)[C@H]3C(=O)C=C4[C@@H]5C[C@@](C)(C(=O)O)CC[C@]5(C)CC[C@@]4(C)[C@]3(C)CC[C@@H]12
inactive: max response [1] -24.4% | max response [2] -5.35% | max response [3] -32.3% | max response [4] 5.21% | outcome [4]

Nc1c(CC(=O)O)cccc1C(=O)c1ccc(Br)cc1
inactive: Potency [5] | Potency [6] | Potency [7] | Potency [8] | Potency [9] | Potency [10] | max response [1] 4.53% | max response [2] 2.21% | outcome [3] | max response [4] 0.539%

CN(CCCOc1ccc(Cc2ccccc2)cc1)CCC(=O)O
inactive: max response [1] 2.73% | max response [2] -4.43% | max response [3] -16.1% | max response [4] 7.31%

O=C(Nc1ccc(C(=O)O)c(O)c1)c1ccccc1
inactive: Potency [5] | Potency [6] | Potency [7] | Potency [8] | Potency [9] | Potency [10] | outcome [1] | outcome [2] | outcome [3] | max response [4] -1.99%

Nc1ccc(O)c(C(=O)O)c1
inactive: Potency [5] | Potency [6] | Potency [7] | Potency [8] | Potency [9] | Potency [10] | outcome [1] | max response [2] -8.37% | outcome [3]

Cc1nc2ccccc2n1Cc1ccc(Cl)cc1
inactive: Potency [5] | Potency [6] | Potency [7] | Potency [8] | Potency [9] | max response [4] -8.87%
active: Potency [1] 2110 nM | Potency [2] 1680 nM

CCCOC(=O)c1ccc(O)cc1
inactive: Potency [5] | Potency [6] | Potency [7] | Potency [8] | Potency [9] | Potency [10] | max response [1] 4.61% | max response [2] -6.34%

COc1ccc(-c2cc(=S)ss2)cc1
inactive: Potency [5] | Potency [7] | Potency [10] | max response [1] -2.86% | outcome [3] | max response [4] 24%

O=C(OCc1ccccc1)c1ccccc1
inactive: Potency [5] | Potency [6] | Potency [7] | Potency [8] | Potency [9] | Potency [10] | max response [2] -2.07% | max response [3] 4.92%

COc1cc(NC(C)CCCN)c2ncccc2c1 (stereo not drawn)
inactive: max response [1] 4.62% | outcome [3]

Clc1ccccc1-c1nc(-c2ccncc2)no1
inactive: Potency [5] | Potency [6] | Potency [8] | max response [1] -4.27% | outcome [3] | max response [4] 12%

CCCCN(CC)c1nc(C)nc2c1c(C)cn2-c1c(C)cc(C)cc1C
inactive: max response [1] -5.83% | max response [3] 4.42% | max response [4] -14.3%

CS(=O)(=O)c1ccc(-n2nc(C(F)(F)F)cc2-c2ccc(F)cc2)cc1
inactive: max response [2] 1.42% | outcome [3] | max response [4] -2.3%

Cc1c(C(=O)O)c(O)cc2c1C(=O)c1c(O)c([C@@H]3O[C@H](CO)[C@@H](O)[C@H](O)[C@H]3O)c(O)c(O)c1C2=O
inactive: max response [2] -35.5% | max response [4] -19.3%

c1ccc2sc(SN3CCOCC3)nc2c1
inactive: Potency [5] | Potency [6] | Potency [8] | outcome [1] | outcome [2] | outcome [3]

CN(C)c1ccc(C(=C2C=CC(=[N+](C)C)C=C2)c2ccccc2)cc1
active: Potency [7] 12600 nM | Potency [9] 5010 nM | Potency [10] 1350 nM | Potency [1] 84.1 nM | Potency [2] 94.4 nM | Potency [3] 266 nM
inactive: Potency [5] | Potency [6]

c1ccc(CCNc2nc(-c3ccccc3)cs2)cc1
inactive: outcome [3] | max response [4] -17.2%
active: Potency [2] 11900 nM

COC(=O)C1=C(C)NC(C)=C(C(=O)OCC(C)=O)C1c1ccccc1[N+](=O)[O-] (stereo not drawn)
inactive: outcome [2] | outcome [3]

O=Cc1ccc(O)c(O)c1O
active: Potency [2] 26600 nM
inactive: outcome [3]

O=C(O)Cc1cccc(-c2cc(CCCCCCc3ccc(O[C@H]4O[C@H](CO)[C@@H](O)[C@H](O)[C@@H]4O)c(-c4cccc(CC(=O)O)c4)c3)ccc2O[C@H]2O[C@H](CO)[C@@H](O)[C@H](O)[C@@H]2O)c1
inactive: max response [2] 1.99% | max response [3] -11.5% | outcome [4]

COc1cc(CNC(=O)CCCC/C=C/C(C)C)ccc1O
inactive: Potency [5] | Potency [6] | Potency [7] | Potency [8] | Potency [9] | Potency [10] | max response [1] 3.92% | max response [2] -1.55% | max response [4] -0.699% | outcome [4]

CC(N)C(=O)OC(C)(C)Cc1ccc(Cl)cc1 (stereo not drawn)
active: Potency [10] 4260 nM
inactive: max response [1] 4.4% | outcome [3] | max response [4] 3.19%

Cc1onc(-c2c(F)cccc2Cl)c1C(=O)N[C@@H]1C(=O)N2[C@@H]1SC(C)(C)[C@@H]2C(=O)O
inactive: max response [1] -6.01% | outcome [2] | max response [4] 3.63% and 6.4% | outcome [4]

O=C1CN(/N=C/c2ccc([N+](=O)[O-])o2)C(=O)N1
inactive: outcome [1] | max response [3] 1.83% | max response [4] -3.33%

CCCC(=O)OC[C@@H](OC(=O)CCC)[C@@H](OC(=O)CCC)[C@H](Cn1c2nc(=O)[nH]c(=O)c-2nc2cc(C)c(C)cc21)OC(=O)CCC
inactive: Potency [5] | outcome [1] | max response [3] 4.67% | max response [4] 23.7%

Cc1ccc(O)c(-n2nc3ccccc3n2)c1
inactive: Potency [5] | Potency [6] | Potency [7] | Potency [8] | Potency [9] | Potency [10] | max response [1] -18.8% | max response [2] -9.47% | max response [3] -23.9%

[O-][n+]1ccccc1SSc1cccc[n+]1[O-]
active: Potency [5] 1.41 µM | Potency [6] 891 nM | Potency [7] 891 nM | Potency [8] 891 nM | Potency [9] 891 nM | Potency [10] 757 nM | Potency [1] 461 nM | Potency [2] 411 nM | Potency [3] 731 nM

CC1(C)S[C@@H]2[C@H](NC(=O)[C@H](N)c3ccc(O)cc3)C(=O)N2[C@H]1C(=O)O
inactive: max response [1] -12.2% | outcome [2] | max response [4] 11.9% and 8.22%

Cc1cc(O)c2ccccc2c1O
inactive: Potency [5] | Potency [6] | Potency [7] | Potency [8] | Potency [9] | max response [1] -18% | outcome [3] | max response [4] 6.5%
active: Potency [10] 9530 nM

COc1ccc(/C=C/C(=O)Nc2ccccc2C(=O)O)cc1OC
inactive: Potency [5] | Potency [6] | Potency [7] | Potency [8] | Potency [9] | max response [1] 2.22% | max response [2] 0.531% | max response [4] -5.53% and 8.2%

CCCCCCCCCCCCCCCCCC(=O)O
inactive: Potency [5] | Potency [6] | Potency [8] | Potency [9] | Potency [10] | outcome [2] | outcome [3] | max response [4] -8.88%

CCCCCCCCCCCC(=O)[O][Sn]([CH2]CCC)([CH2]CCC)[O]C(=O)CCCCCCCCCCC
inactive: Potency [5] | Potency [6] | Potency [7] | Potency [8] | Potency [9] | Potency [10] | max response [1] -26.6% | max response [2] -9.3% | outcome [3]

CC1(C)S[C@@H]2[C@H](NC(=O)[C@H](NC(=O)N3CCN(S(C)(=O)=O)C3=O)c3ccccc3)C(=O)N2[C@H]1C(=O)O
inactive: Potency [5] | Potency [6] | Potency [7] | Potency [8] | Potency [9] | Potency [10] | max response [1] 4.22% | max response [2] -0.837% | outcome [3]

O=C(O)c1ccccc1Nc1cccc(C(F)(F)F)c1
inactive: Potency [5] | Potency [6] | Potency [7] | Potency [8] | Potency [9] | Potency [10] | max response [1] 0.849% | max response [2] 3.56%

CCCCC1C(=O)N(c2ccccc2)N(c2ccc(O)cc2)C1=O (stereo not drawn)
active: Potency [2] 4730 nM
inactive: max response [4] -9.78%

CN1[C@@H]2CC[C@H]1CC(OC(c1ccccc1)c1ccccc1)C2 (stereo partly drawn)
active: Potency [5] 3.55 µM and 1.41 µM | Potency [9] 11200 nM | Potency [10] 1900 nM
inactive: Potency [6] | max response [1] 0.151% | max response [2] -16.7% | outcome [3]

CCOc1ccc2nc(S(N)(=O)=O)sc2c1
inactive: Potency [5] | Potency [6] | Potency [7] | Potency [8] | Potency [9] | Potency [10] | max response [1] -14% | max response [2] -2.22% | max response [3] -4.97%
